Assay results as given in PubChem BioAssay (NCI).
This is part of a sample that, as a whole, favours compounds with a hit. Of some 79,000 tested, about 15% had one in any assay. Rule as the data show it: active = growth inhibition above about 70%; inactive = the rest.

Key:
[1] = NCI Yeast Anticancer Drug Screen. Data for the rad50 strain (AID 155);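 also: 0% = growth of vehicle-only cultures of the same strain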; details: S. cerevisiae rad50 strain growth inhibition; at 50.0 µM; active compounds read high
In short: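 Genetically altered yeast (DNA repair pathway); compound treatment; growth inhibition vs vehicle ctrl.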

[2] = NCI Yeast Anticancer Drug Screen. Data for the mec2-1 strain (AID 157); details: S. cerevisiae mec2-1 strain, at 50.0 µM, active compounds read high
In short: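 Using mec2-1 yeast: add compound, measure growth, express inhibition versus vehicle-treated cultures.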

[3] = NCI Yeast Anticancer Drug Screen. Data for the sgs1 mgt1 strain (AID 161);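 also: 0% = growth of cultures given vehicle only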; details: S. cerevisiae sgs1 mgt1 strain, at 50.0 µM, active compounds read high
In short: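 Growth of a repair-deficient yeast mutant was monitored after compound treatment and expressed as inhibition relative to vehicle-treated cultures.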

[4] = NCI Yeast Anticancer Drug Screen. Data for the cln2 rad14 strain (AID 165);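 also: 0% = growth equal to vehicle treated cultures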; details: S. cerevisiae cln2 rad14 strain, at 50.0 µM, active compounds read high
In short: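 Yeast strain cln2 rad14, bearing defects in cell cycle control and DNA repair, serves as the test system; values reflect growth inhibition compared with vehicle.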

[5] = NCI Yeast Anticancer Drug Screen. Data for the bub3 strain (AID 167); details: S. cerevisiae bub3 mutant strain, at 50.0 µM, active compounds read high
In short: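 Yeast carrying a defined mutation is treated with each compound, and growth is compared with that of vehicle-exposed cells to give inhibition.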

[6] = NCI Yeast Anticancer Drug Screen. Data for the mlh1 rad18 strain (AID 175); details: S. cerevisiae mlh1 rad18 strain growth inhibition; at 50.0 µM; active compounds read high
In short: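 Steps: expose repair-defective yeast to compound; measure growth; express inhibition against vehicle-treated controls.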

Measured: growth inhibition

CC(C(=O)O)C1Nc2ccccc2NC1=O (stereo unspecified)
inactive: [1] 13.4% | [2] 28.6% | [3] 7.05% | [4] -12.4% | [5] -18.7% | [6] 0.3%

C(=Nc1ccccc1)Nc1ccccc1
inactive: [1] 2.85% | [2] 15.1% | [3] 16.4% | [4] 25.9% | [5] -15.4% | [6] -12.8%

CCCCCCCCCCCCNCC(O)c1cc(-c2ccccc2)nc2c(Cl)cc(Cl)cc12 (stereo unspecified)
inactive: [1] 8.1% | [2] 8.9% | [3] 31.9% | [4] 29.1% | [5] -8% | [6] 26.5%

CC(C(=O)O)N(CCC#N)CCC#N (stereo unspecified)
inactive: [1] 17.8% | [2] -6.05% | [3] -0.5% | [4] 0.1% | [5] 2.35% | [6] 3.4%

COc1cc2c(c(OC)c1OC)-c1ccc(S(=O)(=O)Cc3ccccc3)c(=O)cc1C(NC(C)=O)CC2 (stereo unspecified)
inactive: [1] 34.5% | [2] 16.2% | [3] 9.8% | [4] -2.3% | [5] 1.25% | [6] 21.8%

Fc1ccc(N2CSC(=S)N(c3ccc(F)cc3F)C2)c(F)c1
inactive: [1] 8.95% | [2] -5.7% | [3] 31.5% | [4] 6.8% | [5] 28.9% | [6] 18.8%

CCCC[P+](CCCC)(CCCC)C(C(=O)OC)C(C(=O)OC)=C1SC(C(=O)OC)=C(C(=O)OC)S1 (stereo unspecified)
inactive: [1] -0.75% | [2] 0.7% | [3] 6.75% | [4] 6.6% | [5] 19.4% | [6] -45.5%

O=C1C2=C(Nc3ccccc3N2)OC1c1ccc2c(c1)OCO2 (stereo unspecified)
inactive: [1] 4.15% | [2] -9.95% | [3] -20.1% | [4] -7.9% | [5] -29.4% | [6] -0.1%

CC(=O)Nc1cc2cc(N=CN(C)C)ccc2oc1=O
inactive: [1] -24.9% | [2] -43.4% | [3] -16.4% | [4] -10.8% | [5] -18.1% | [6] -7.4%

CCOC(=O)/C(OC(C)=O)=C1/C=C(C(=O)c2ccccc2)CCC1
inactive: [1] 7.8% | [2] 25.2% | [3] 11.9% | [4] -4.1% | [5] 27.1% | [6] 7.4%

CCn1c2ccccc2c2nnc(NCCCO)nc21
inactive: [1] -14.7% | [2] -31.3% | [3] -16.5% | [4] -1.25% | [5] -51.7% | [6] 7.55%

Cc1ccc(C(C)[N+](=O)[O-])cc1 (stereo unspecified)
inactive: [1] 13.2% | [2] 18.1% | [3] 18.4% | [4] -13.7% | [5] 0.45% | [6] 18.2%

CCN(CC)Cc1cc(C)c(O)c(N=Nc2ccc(-c3ccc(N)c(OC)c3)cc2OC)c1C
inactive: [1] -21.4% | [2] 12.7% | [3] -8.05% | [4] -2.05% | [5] -6.1% | [6] -21.4%

O=C(O)CCC(=O)Nc1cccc(C(F)(F)F)c1
inactive: [1] -5.9% | [2] 3.4% | [3] -3.15% | [4] -0.55% | [5] 15.2% | [6] 4.3%

CCOC(=O)c1cc2cc(Br)ccc2[nH]1
inactive: [1] 2% | [2] -24% | [3] 8.5% | [4] 5.9% | [5] -2.7% | [6] 20.4%

OCC(O)COc1ccccc1F (stereo unspecified)
inactive: [1] 11.5% | [2] -6.35% | [3] -11.2% | [4] -13.2% | [5] -7.5% | [6] 10.8%

CC1=CC(=O)CC(C(C)C)C1 (stereo unspecified)
inactive: [1] 15.5% | [2] -7.5% | [3] 22.8% | [4] -5.95% | [5] 1.95% | [6] 5.2%

CN(C)c1ccc(/C(=N\O)C(=O)O)cc1
inactive: [1] -15.2% | [2] -13.3% | [3] -2.2% | [4] -9.1% | [5] 0.1% | [6] 1.55%

c1ccc2c(c1)CSc1ccccc1-2
inactive: [1] 9.8% | [2] -8.9% | [3] -6.4% | [4] -12.2% | [5] 7% | [6] -3.65%

O=c1oc2ccccc2c(O)c1C(c1cccc(C(c2c(O)c3ccccc3oc2=O)c2c(O)c3ccccc3oc2=O)c1)c1c(O)c2ccccc2oc1=O
inactive: [1] 26.6% | [2] 37.5% | [3] -2.7% | [4] -17.6% | [5] -5.3% | [6] 67.8%

O=C1c2ccccc2C(=O)N1Br
inactive: [1] 0.15% | [2] -19.5% | [3] 6.5% | [4] 10.8% | [5] 3.6% | [6] 18.9%

COC(=O)c1cocc1C(=O)OC
inactive: [1] -13.9% | [2] -7.25% | [3] -3.75% | [4] -2.8% | [5] -15.3% | [6] -15.9%

[N-]=[N+]=NC1CCOC(n2cnc3c(N)ncnc32)C1O (stereo unspecified)
inactive: [1] -2.05% | [2] -3.95% | [3] 5.55% | [4] -33.5% | [5] -4.6% | [6] 1.85%

CC(=O)Nc1ccc(/C=N/NC(=O)/C=C/c2ccccc2)cc1
inactive: [1] -7.15% | [2] 3.25% | [3] 6.25% | [4] -5% | [5] -1% | [6] 2.15%

O=[N+]([O-])c1nccn1CC(O)CN1CCCCC1 (stereo unspecified)
inactive: [1] 5.95% | [2] -1.15% | [3] 16.8% | [4] -4.85% | [5] -7.85% | [6] 18.9%

COc1cccc(NC(=O)Nc2ccccc2Cl)c1
inactive: [1] -13.2% | [2] 8.1% | [3] -3.25% | [4] -19.2% | [5] -1.3% | [6] -32.6%

CCOC(=O)C(CC)C1=CCCCC1 (stereo unspecified)
inactive: [1] -21% | [2] -48.7% | [3] -11.2% | [4] 12.3% | [5] -11.2% | [6] -8.55%

CCC1(c2ccccc2)SCC(=O)NC1=O (stereo unspecified)
inactive: [1] 21.1% | [2] 4.5% | [3] 12.8% | [4] 10.8% | [5] 18.4% | [6] 6.95%

Cc1cc[n+](CC(=O)c2ccc(Br)cc2)cc1
inactive: [1] 22.8% | [2] 12.7% | [3] 18.4% | [4] 22.9% | [5] 4.35% | [6] 54.5%

CN(CC(=O)O)Cc1oc(CO)cc(=O)c1O
inactive: [1] -9.45% | [2] -9.5% | [3] -6.1% | [4] -37.5% | [5] -40% | [6] -14.3%

C#CC[N+](CC)(CC)CC
inactive: [1] 2.6% | [2] -11.9% | [3] -11.3% | [4] -84% | [5] -3.3% | [6] -13.2%

COC(=O)c1ccccc1NC(=O)c1cc(C(=O)O)c(C(=O)Nc2ccccc2C(=O)OC)cc1C(=O)O
inactive: [1] 0.75% | [2] 10.2% | [3] 4.95% | [4] 4.35% | [5] -3.7% | [6] 23.1%

CCCCCCCC(=O)OCC1OC(n2cc(F)c(=O)[nH]c2=O)C(NC(=O)OCc2ccccc2)C(O)C1O (stereo unspecified)
inactive: [1] -15.1% | [2] -13.8% | [3] -66.8% | [4] -7.1% | [5] -12.4% | [6] -17.6%

Cn1c(=O)c2[nH]c(CCCCCc3nc4c([nH]3)c(=O)n(C)c(=O)n4C)nc2n(C)c1=O
inactive: [1] -9% | [2] 7.15% | [3] -27.3% | [4] -18.5% | [5] -16.4% | [6] -16.1%

CC1CCCCN1S(=O)(=O)N(C)C (stereo unspecified)
inactive: [1] 8.65% | [2] 27.1% | [3] -4.95% | [4] -6.1% | [5] 9.55% | [6] 6.15%

CNc1ncnc2nc[nH]c12
inactive: [1] 16.2% | [2] -6.85% | [3] 2.9% | [4] -3.15% | [5] -8.5% | [6] 14.9%

Nc1ccc(C(=O)NN2C(=O)C(Cl)C2c2cc(Br)ccc2O)cc1 (stereo unspecified)
inactive: [1] 29.1% | [2] 11.6% | [3] 30.7% | [4] -32.1% | [5] 29.1% | [6] 10.8%

CCCCOC(=O)C(=O)C(CC(CC)C(=O)c1ccccc1)C(=O)C=C(C)C (stereo unspecified)
inactive: [1] -28.9% | [2] -8.5% | [3] -9.55% | [4] -15.2% | [5] -13.6% | [6] 15.2%

CCOC(=O)/C=C\C(=O)O.[Mn]
inactive: [1] -16.2% | [2] -21.4% | [3] -7.65% | [4] -22.9% | [5] -31% | [6] -33.5%

O=C1c2c(-c3ccccc3)ccc(-c3ccccc3)c2C2(O)OC1(O)c1c(-c3ccccc3)ccc(-c3ccccc3)c1C2=O
inactive: [1] 5.65% | [2] 4.95% | [3] 9.1% | [4] -6.9% | [5] 6.4% | [6] -13.9%

Cc1ccccc1/C1=C/CCCCCC1
inactive: [1] -8.1% | [2] 11.3% | [3] -10.4% | [4] -21.6% | [5] 19.5% | [6] -5.05%
